The source of these data is PubChem BioAssay (NCI).

This is part of a sample that, as a whole, favours compounds with a hit. Of some 83,000 tested, about 20% had one in any assay.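 Method: cells in 96-well plates; compound added at one concentration; 48 h incubation; percent growth measured; values under 10 scored active.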 Values without a mark were called inactive. Activity calls are given as the source filed them.

For the assay, the system named is HT29 colon. Briefly: NCI-60 one-dose screen, 48 h (100 = growth as untreated, 0 = no growth, -100 = all killed). The following applies: 10 µM unless noted. How it is done:
Growth inhibition of the HT29 human tumor cell line is measured as a screen for anti-cancer activity. Cells are grown in 96 well plates and exposed to the test compound for 48 hours. Compounds are tested at a single concentration, which is 10^-5 M for most compounds. The reported endpoint is percent growth (GI% or GIPRCNT), where numbers from 0 - 100% represent growth inhibition, and numbers from -100% - 0 represent cell death. For example, a value of 40 represents 60% growth inhibition. A value of 0 means no net growth occurred over the course of the experiment. A value of -40 indicates 40% of cells at the beginning of the experiment died by the end of the experiment. A value of -100 means all cells are dead at the end of the experiment.
NCI-60 Human Tumor Cell Lines Screen was performed using the standard one-dose NCI protocol, which is described in more detail at https://dtp.cancer.gov/discovery_development/nci-60/default.htm.
Compounds with GIPRCNT values below 10 were considered active. Activity score was based on GIPRCNT using the following formula: […]
Score is 0 for GIPRCNT values of 100 or above, 50 for GIPRCNT values of 0, and 100 for GIPRCNT values of -100.
Take `NC1CC2(CCN(c3cnc(C(=O)Nc4cc(F)cc5cccnc45)cn3)CC2)C1`: the growth was 5.06% (active).
Consider `C#C[C@]1(O)CC[C@H]2[C@@H]3CC=C4c5sc(N6CCN(C)CC6)nc5CC[C@]4(C)[C@H]3CC[C@@]21C`, for which the growth is 5.26% (active).
To `Cn1c(SCC(=O)c2ccc(F)cc2)nc2ccccc2c1=O` belongs 101%; to `C=CCSC1=NC2C(N(CC)C(=O)N2CC)N1/N=C/C=C/c1ccccc1OC` (stereo not given), 70.3%; to `Cc1ccc(C(=O)CSc2nc3ccccc3c(=O)n2C)cc1`, 111%.
Under `Cc1ccc(S(=O)(=O)NCCCNc2nc(Nc3ccc(N4CCN(C)CC4)cc3)nc3ccsc23)cc1` stands -61.8% (active); under `Clc1ccc(CSc2nnc(-c3ccc(Cl)cc3)n2-c2ccccc2)cc1`, 84%.
To `COc1ccc(-c2cc(-c3ccc(N(C)C)cc3)n3c(n2)nc2ccccc23)cc1` belongs 54.1%; to `CCOC(=O)c1c(NC(=O)c2ccc(C(F)(F)F)cc2)sc2c(CN3CCN(C)CC3)c(O)ccc12`, -52.1% (active).
For the compound `CC(C)(O)c1cncc(-c2ccc3ncc(C#N)c(N4CCc5cc(F)c(Cl)cc54)c3c2)c1`, the growth was 9.96% (active).
To `NC(=O)n1c(=O)n(-c2cccc(C(F)(F)F)c2)c(=O)c2cc(-c3ccc(F)cc3F)ccc21` belongs 74.8%.
To `O=C(COc1ccc(/C=C2\C(=O)Nc3ccc(F)cc32)cc1)Nc1ccccc1` belongs 107%; to `O=C(/C=C/c1ccccc1Cl)Nc1ncc(Cc2cc(Cl)ccc2Cl)s1`, -18% (active).
Under `C#Cc1cc(OC)c(C(=O)Nc2ccc(F)cc2C(=O)Nc2cccc(S(=O)(=O)C(F)(F)F)c2)cn1` stands -30.3% (active).
On to `CCCc1[nH]c(-c2cc(N)ccc2Cl)c2c1C(=O)CCCC2`, for which the growth is 104%.
Consider `Cc1ccc(C)c(NC2=C(Cl)C(=O)c3nc(C)ccc3C2=O)c1`, for which the growth was 86.4%.
Under `CN1CCN(Cc2ccc(NC(=O)c3cncc(C#Cc4cnc5ccc(OCC6COC6)nn45)c3)cc2C(F)(F)F)CC1` stands -50.9% (active).
Under `Cc1ccc2c(n1)C(=O)C(Cl)=C(Nc1ccc(C)c(C)c1)C2=O` stands 103%.
Turning to `CN1CCN(c2ccc(Nc3nc(NCCNS(=O)(=O)c4ccc(Cl)cc4)c4sccc4n3)cc2)CC1`, the growth was 44.3%.
To `COc1ccc([C@H]2C(=O)N(c3cc(OC)c(OC)c(OC)c3)[C@@H]2c2ccc(OC)c(O)c2)cc1` belongs -3.08% (active).
Under `Brc1cc(-c2cc(-c3ccc4c(c3)OCCO4)[nH]n2)cs1` stands 22.6%; under `CC1=C(C)C(=O)C(Nc2cccc(C)c2)=C(Br)C1=O`, 105%.
To `CCOC(=O)c1cccc(NC2=C(Cl)C(=O)C(C)=C(C)C2=O)c1` belongs 110%; to `Cc1ccc(C(=O)Nc2ccc(CNCCN3CCOCC3)c(C(F)(F)F)c2)cc1C#Cc1cnc2cccnn12`, 2.36% (active).
On to `CCOC(=O)c1c(NC(=O)c2cccc(C(F)(F)F)c2)sc2c3c(ccc12)OCN(C)C3`, for which the growth was -11.8% (active).
On to `CCCCCCN1C=C/C(=C\C(=O)n2ccc3ccccc32)c2ccccc21`, for which the growth is 65.1%.
Under `COc1ccc2c(c1)c(-c1nc(N)nnc1-c1c[nH]c3ccccc13)cn2C` stands 14.5%; under `O=C(CSc1nc2ccccc2c(=O)n1-c1ccc(Cl)cc1)N/N=C/c1ccc(Oc2ccc(Cl)cc2)cc1`, 1.76% (active).
Under `CC(Nc1c(C#N)cnc2ccc(-c3cncc(O)c3)cc12)c1ccccc1` (stereo not given) stands 46.8%; under `CCN(CC)CCOc1ccc(C(=C(C)c2ccc(OC)cc2)c2ccc(OCCN(CC)CC)cc2)cc1`, -28.1% (active).
To `O=C(CCCCCCNC(=O)C(O)(O)C(F)(F)F)Nc1ccc(Br)cc1` belongs 2.18% (active).
With `c1ccc(-c2cn3c(-c4c[nH]c5ccccc45)csc3n2)cc1`, the growth was 63%.
`Cc1ccc(/C(N)=N/C(N)=N/c2nc3ccccc3s2)cc1`: the growth was 110%.
To `N#Cc1c(-c2cccs2)cc(-c2cnccn2)nc1SCC(=O)N/N=C/c1ccccc1` belongs 37.3%; to `O=C(CCCCCCNC(=O)C(O)(O)C(F)(F)F)Nc1ccc(Cl)cc1`, 5.13% (active).
To `CC(C)(C)Nc1nc2c(OCCc3ccccc3)cccn2c1-c1cccc(Oc2ccccc2)c1` belongs 6.41% (active); to `NS(=O)(=O)c1ccc(CCn2c(-c3ccc(C(=O)O)cc3)nc(-c3ccccc3)c2-c2ccccc2)cc1`, 106%; to `CCCCN1C(=O)/C(=c2\sc3n(c2=O)C2C(NN=3)N(CC)C(=O)N2CC)c2cccc(C)c21` (stereo not given), 16.5%.
Under `O=C(/C=C/Nc1ccc(S(=O)(=O)Nc2ncccn2)cc1)c1ccc(N=Cc2c(O)[nH]c3ccccc23)cc1` stands 106%; under `N#C/C(=C\c1ccc(-c2ccc(Cl)c(Cl)c2)o1)C(=O)Nc1ncc(Cc2ccc(Cl)cc2)s1`, 27.9%.
